Compound activity from PubChem BioAssay.
T_cruzi_growth-1 = inhibitors of T. cruzi proliferation; T. cruzi beta-gal in NIH3T3, GalScreen luminescence, 90 h; inhibition, % at 8.34 µM; actives 5.9% (n = 77,000); AID 624255;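 active = mean inhibition above about 93%, with at least 55% of replicates each passing it, limit read from the data, passing the limit was not always enough; inconclusive = only one of those two conditions holds; inactive = neither condition holds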
C_diff_growth = inhibitors of Clostridium difficile growth; actives 0.25% (n = 86,000); AID 1259249; growth activity, negative = inhibition, % at 16 µg/mL (by protocol); Clostridium difficile clinical isolate growth, OD600, 24 h; hits give low values;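 active = mean growth activity at or below -80% and every replicate also at or below -80%; inconclusive = mean at or below -80% but some replicate above -80%; inactive = mean growth activity above -80%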;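 also: 0% = DMSO wells and -100% = levofloxacin 16 µg/mL wells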
Pf_Dd2_inh = inhibitors of Plasmodium falciparum Dd2 growth; P. falciparum Dd2 growth, SYBR Green, 72 h; hits give low values; activity change, % at 10 µM; actives 2.3% (n = 94,000); in the data active = activity change below about -80%; inconclusive = no clear call, values can overlap the other calls
T_cruzi_growth-2 = inhibitors of T. cruzi proliferation | inhibition, % at 8.35 µM | shares compounds with T_cruzi_growth-1 | T. cruzi beta-gal in NIH3T3, GalScreen luminescence, 90 h | actives 72% (n = 5,600);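 active = mean replicate inhibition above about 95% and at least 55% of replicates individually reaching it, limit read from the data; inconclusive = only one of the two criteria is met; inactive = neither criterion is met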
T_cruzi_growth-3 = inhibitors of T. cruzi proliferation. shares compounds with T_cruzi_growth-1. T. cruzi beta-gal in NIH3T3, GalScreen luminescence, 90 h. inhibition, % at 2.09 µM. actives 21% (n = 5,600);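 active = mean inhibition above about 95%, with at least 55% of replicates also reaching it, limit read from the data; inconclusive = meets just one of the two conditions; inactive = meets neither condition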;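 also: plate controls were neutral control median for no effect and positive control median for full effect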
3T3_cytotox = NIH/3T3 (mouse) viability loss; shares compounds with T_cruzi_growth-1; NIH/3T3 viability, CellTiter-Glo ATP luminescence, 90 h; actives 14% (n = 5,600); cytotoxicity (signal decrease), % at 8.35 µM;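 active = mean signal decrease across replicates above about 35% based on untreated-well scatter, with enough replicates individually passing, limit read from the data; inconclusive = no rule stated though some were filed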;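 also: 0% = median of neutral control wells and 100% = median of positive control wells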
3T3_cytotox_2 = kills mouse NIH/3T3 fibroblasts; inhibition, % at 24.9 µM; shares compounds with T_cruzi_growth-1; NIH/3T3 viability, CellTiter-Glo ATP luminescence, 90 h; actives 56% (n = 5,600); AID 651744;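 active = mean loss of cell viability signal at or above a set limit, and enough replicates individually reaching it; inconclusive = meets only the mean limit or only the replicate share; inactive = meets neither condition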;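 also: 0% = median of neutral control wells and 100% = median of positive control wells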
Numbers without * were called inactive; ? = inconclusive; nt = no result given. Most compounds without a hit are left out; they make up all but 6.7% or so of the library.

SMILES T_cruzi_growth-1 C_diff_growth Pf_Dd2_inh T_cruzi_growth-2 T_cruzi_growth-3 3T3_cytotox 3T3_cytotox_2
Cc1ccccc1-c1ccc([C@H]2[C@H]3CN(C(=O)Nc4ccc(F)cc4)CCCCN3[C@H]2CO)cc1 101* 17 -32 111* 56 25 76*
O=C(Nc1cccc(F)c1)N[C@H]1CC[C@H](CCNS(=O)(=O)c2cccc(Cl)c2)O[C@H]1CO 163* nt 3 103* 30 -15 -1
O=C(c1cccc(F)c1)N1CCCCN2[C@H](CO)[C@@H](c3ccc(-c4ccccc4)cc3)[C@@H]2C1 106* 5 -20 106* ? -7 59*
COc1cccc(NC(=O)N(C)C[C@@H]2Oc3cc(-c4ccccc4F)ccc3S(=O)(=O)N([C@H](C)CO)C[C@@H]2C)c1 98* 0 -76 111* 55 22 50*
O=C(Nc1ccc2c(c1)OCO2)N[C@H]1CC[C@H](CCNC(=O)C2CCOCC2)O[C@@H]1CO nt 2 nt nt nt nt nt
C[C@H]1CN([C@@H](C)CO)C(=O)c2cc(NC(=O)CCCCCC(=O)Nc3ccccc3N)ccc2O[C@H]1CN(C)Cc1ccc(Cl)c(Cl)c1 31 nt -17 nt nt nt nt
C[C@@H]1CN([C@H](C)CO)C(=O)c2cc(NS(=O)(=O)c3cccs3)ccc2O[C@@H](C)CCCCO[C@@H]1CN(C)Cc1ccc(Cl)c(Cl)c1 ? 3 -38 91 111* 100* 91*
C[C@@H]1CCCCO[C@@H](CN(C)S(=O)(=O)c2ccc(F)cc2)[C@@H](C)CN([C@H](C)CO)C(=O)c2cc(NC(=O)C3CCCCC3)ccc2O1 24 -4 -68 nt nt nt nt
C[C@@H]1CN([C@H](C)CO)C(=O)Cc2cc(NC(=O)Cc3cn(C)c4ccccc34)ccc2O[C@H]1CN(C)S(=O)(=O)c1cccs1 15 -15 6 nt nt nt nt
COCC(=O)N1[C@H](CO)[C@@H]2c3ccccc3N(C(=O)NC(C)C)C[C@@H]21 nt -6 35 nt nt nt nt
Cc1ccc(S(=O)(=O)N(C)C[C@H]2OCCCC[C@H](C)Oc3ccc(NS(=O)(=O)c4cccs4)cc3C(=O)N([C@H](C)CO)C[C@@H]2C)cc1 68 nt -45 nt nt nt nt
CC(C)CC#Cc1ccc2c(c1)O[C@H](CN(C)C(=O)c1cccc(F)c1)[C@@H](C)CN([C@@H](C)CO)S2(=O)=O 126* 4 -41 99* 102* 25 106*
C[C@@H]1CN([C@H](C)CO)C(=O)c2cccc(NC(=O)C3CCCCC3)c2O[C@@H]1CN(C)Cc1ccc2c(c1)OCO2 16 4 -21 nt nt nt nt
C[C@@H]1CN([C@H](C)CO)S(=O)(=O)c2ccc(C#CC3CC3)cc2O[C@@H]1CN(C)CC1CC1 105 nt -37 nt nt nt nt
COc1ccc2c3c(n(C)c2c1)[C@@H](CO)N(Cc1ccc2c(c1)OCO2)CC31CCN(C(=O)C2CC2)CC1 nt 0 -75 nt nt nt nt
N#C[C@@H]1[C@H](c2ccccc2/C=C/c2ccccc2)[C@H](CO)N1S(=O)(=O)c1cccc(F)c1 nt -6 -27 nt nt nt nt
C[C@@H]1CN([C@H](C)CO)C(=O)c2cc(C#CCc3ccccc3)cnc2O[C@H]1CN(C)CC1CCOCC1 -62 -4 -63 nt nt nt nt
C[C@H](CO)N1C[C@H](C)[C@@H](CN(C)Cc2ccc(C(=O)Nc3ccccc3N)cc2)Oc2c(cccc2N(C)C)C1=O ? -5 -75 102* 13 10 33*
O=C(Nc1cc(F)ccc1F)N1CCCCN2[C@H](CO)[C@H](c3ccc(-c4cccnc4)cc3)[C@H]2C1 104* 1 -45 101* 59 -25 ?
COc1ccc(NC(=O)Nc2ccc3c(c2)C(=O)N([C@H](C)CO)C[C@H](C)[C@H](CN(C)S(=O)(=O)c2ccc(C)cc2)OCCCC[C@H](C)O3)cc1 nt nt -61 nt nt nt nt
CNC[C@@H]1Oc2ncc(-c3ccc(C)cc3)cc2C(=O)N([C@@H](C)CO)C[C@@H]1C 18 nt -24 nt nt nt nt
CCCC#Cc1cnc2c(c1)C(=O)N([C@H](C)CO)C[C@@H](C)[C@@H](CN(C)C(=O)Nc1cccc(F)c1)O2 66 14 -36 nt nt nt nt
C[C@H](CO)N1C[C@H](C)[C@@H](CN(C)CC2CCCCC2)OCCCC[C@H](C)Oc2ccc(N(C)C)cc2C1=O 99* 5 -10 110* 83 -11 14
CCCNC(=O)N1C[C@@H]2[C@H](c3ccccc31)[C@H](CO)N2C(=O)c1ccncc1 43 -1 -6 nt nt nt nt
C[C@H](CO)N1C[C@H](C)[C@H](CN(C)Cc2cncnc2)Oc2cc(/C=C/c3ccccc3)ccc2S1(=O)=O 75 1 -45 nt nt nt nt
SMILES T_cruzi_growth-1 C_diff_growth Pf_Dd2_inh T_cruzi_growth-2 T_cruzi_growth-3 3T3_cytotox 3T3_cytotox_2
COc1cccc(S(=O)(=O)N2C[C@H](O)COC[C@H]3O[C@H](CC(=O)N4CCCCC4)CC[C@@H]32)c1 -27 3 1 nt nt nt nt
C[C@@H]1CCCCO[C@H](CN(C)C(=O)Nc2ccccc2)[C@@H](C)CN([C@H](C)CO)C(=O)c2cc(NC(=O)Nc3cccc4ccccc34)ccc2O1 52 nt -32 nt nt nt nt
C[C@H]1CN([C@@H](C)CO)C(=O)c2cc(-c3ccccc3F)cnc2O[C@@H]1CN(C)C(=O)CN(C)C 13 -2 18 nt nt nt nt
C[C@@H]1CN([C@H](C)CO)C(=O)c2cc(NC(=O)c3ccncc3)ccc2O[C@@H](C)CCCCO[C@H]1CN(C)Cc1ccccc1 98* -3 -22 59 -33 -5 1
C[C@H](CO)N1C[C@H](C)[C@H](CN(C)S(=O)(=O)c2ccccc2)Oc2cc(C#Cc3ccncc3)ccc2S1(=O)=O 50 3 -80 nt nt nt nt
COc1ccccc1-c1ccc2c(c1)[C@@H]1[C@@H](CCN1S(=O)(=O)c1cccc(C)c1)[C@H](CO)N2 93 3 -64 nt nt nt nt
C[C@@H]1CCCCO[C@H](CN(C)S(C)(=O)=O)[C@@H](C)CN([C@@H](C)CO)C(=O)c2cc(N(C)C)ccc2O1 -17 1 nt nt nt nt nt
CN(C)CC(=O)N1CCCCN2[C@H](CO)[C@@H](c3ccc(-c4cncnc4)cc3)[C@H]2C1 -18 -1 23 nt nt nt nt
Cc1noc(C)c1S(=O)(=O)Nc1ccc2c(c1)C(=O)N([C@H](C)CO)C[C@@H](C)[C@@H](CN(C)Cc1ccc(C(F)(F)F)cc1)OCCCC[C@H](C)O2 87 nt -41 nt nt nt nt
